The results in this text go back to PubChem BioAssay (Tox21).

Assay [1] can be described thus: Nuclear factor erythroid 2-related factor 2/antioxidant responsive element (Nrf2/ARE) small molecule agonists: qHTS cell viability counter screen in human keratinocytes (AID 1919968; active means well fitted curve in the direction sought with a large enough effect in the repeat runs; an effect the other way counts as inactive or inconclusive; further: nearly all actives have a fitted effect of over 55% in size; further: potency means the concentration at half of the fitted maximal effect). In short, it runs like this: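 KeratinoSens cells (HaCaT keratinocytes stably carrying an ARE-luciferase reporter) were seeded at 1,500 cells/well and rested 5 h at 37 C/5% CO2. They were then exposed to compounds in DMSO for 23 h. Viability was read by CellTiter-Fluor fluorescence after 1 h.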

Assay [2] addresses Gonadotropin-releasing hormone receptor (Homo sapiens) (UniProt P30968). As to the kind of experiment: Human gonadotropin-releasing hormone receptor (GnRHR) small molecule agonists, calcium flux assay in GnRHR-HEK293 cells (AID 1920063). Further: nearly all actives have a fitted effect of over 35% in size. The essentials: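 HEK293 cells stably expressing human GnRHR were plated 18 h at 37 °C, loaded with calcium dye 1 h at 37 °C, then given compound in agonist mode; fluorescence (Ex/Em 480/540) read kinetically for 3 min at 1 s intervals.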

The target in assay [3] is KiSS-1 receptor (Homo sapiens) (UniProt Q969F8). Nature of the assay: Human kisspeptin (KISS1R) small molecule agonists, calcium flux assay in KISS1R-HEK293 cells (AID 1920064; active means well fitted curve in the direction sought with a large enough effect in the repeat runs; an effect the other way counts as inactive or inconclusive). In short, it runs like this: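 HEK293 cells stably expressing human KISS1R were plated 18 h at 37 °C, loaded with calcium dye for 1 h at 37 °C, then given compound by pin tool. Fluorescence (Ex/Em 480/540) was read kinetically for 3 min.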
Sequence of KiSS-1 receptor (Homo sapiens) (Q969F8 whole entry, looked up): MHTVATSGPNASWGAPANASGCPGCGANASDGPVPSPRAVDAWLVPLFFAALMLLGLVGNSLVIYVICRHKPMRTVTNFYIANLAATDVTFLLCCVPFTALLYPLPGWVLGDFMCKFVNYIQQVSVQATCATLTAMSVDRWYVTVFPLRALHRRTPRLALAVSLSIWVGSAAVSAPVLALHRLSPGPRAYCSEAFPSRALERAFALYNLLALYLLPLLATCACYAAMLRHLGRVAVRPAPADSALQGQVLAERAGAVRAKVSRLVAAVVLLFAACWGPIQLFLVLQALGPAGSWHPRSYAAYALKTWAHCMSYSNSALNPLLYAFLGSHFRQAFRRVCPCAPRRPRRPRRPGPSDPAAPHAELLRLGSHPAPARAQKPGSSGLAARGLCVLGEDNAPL
(In general: Calcium flux is commonly read through the fluorescence of an indicator in the cells.)

Assay [4] in a line: p53 small molecule agonists, cell-based qHTS assay with human liver microsomes: qHTS cell viability counter screen (AID 1963579). Further: nearly all actives have a fitted effect of over 45% in size. In short, it runs like this:
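Metabolic activation used human liver microsomes and NADPH, both 0.5 mg/mL final, over 16 hours at 37 C on p53RE-bla cells (4,000/well). Cytotoxicity measured by CellTiter-Glo luminescence, 30 min at room temperature.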

Assay [5] in a line: p53 small molecule agonists, cell-based qHTS assay with rat liver microsomes: qHTS cell viability counter screen (AID 1963580). Further: nearly all actives have a fitted effect of over 45% in size. In short, it runs like this:
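HCT-116 p53RE-bla, 4,000 cells/well, 5 h pre-incubation; cpd + rat liver microsomes 0.5 mg/mL + NADPH 0.5 mg/mL (final); 16 h, 37 C; CellTiter-Glo, 30 min RT; luminescence.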
On the technique in general: qHTS replaces the single test concentration by a dilution series.

A short description of assay [6]: p53 small molecule agonists, cell-based qHTS assay: qHTS cell viability counter screen (AID 1963581). Further: nearly all actives have a fitted effect of over 45% in size. The essentials: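 p53RE-bla HCT-116 cells were exposed to compounds for 16 h at 37 C; after the beta-lactamase FRET read in the same wells, CellTiter-Glo was added and luminescence (intracellular ATP) read after 30 min at room temperature.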
Assay [7] concerns the target 5-hydroxytryptamine receptor 2A (Homo sapiens) (UniProt P28223). As to the kind of experiment: 5-hydroxytryptamine receptor 2A (HTR2A) small molecule agonists, cell-based qHTS assay (AID 1963587). Further: nearly all actives have a fitted effect of over 30% in size. Further: potency means the concentration at half of the fitted maximal effect. The essentials: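 Kinetic calcium-flux fluorescence (2 min, 1 sec intervals) after compound addition in agonist mode. HTR2A-CHO cells were cultured 18 h, then dye-loaded 1 h at 37 C.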

The target in assay [8] is Muscarinic acetylcholine receptor M1 (Homo sapiens) (UniProt P11229). Nature of the assay: Cholinergic receptor muscarinic 1 (CHRM1) small molecule antagonists, cell-based qHTS assay (AID 1963588). Further: nearly all actives have a fitted effect of over 40% in size. The essentials: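 CHRM1-CHO calcium-flux assay, antagonist mode. Cells were seeded 18 h, dye-loaded 1 h at 37 C and given compound for 5 min at RT, then acetylcholine was added at 50nM. FDSS fluorescence was read 3 min; 15 concentrations, three runs.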
Sequence of Muscarinic acetylcholine receptor M1 (Homo sapiens) (P11229 whole entry, looked up): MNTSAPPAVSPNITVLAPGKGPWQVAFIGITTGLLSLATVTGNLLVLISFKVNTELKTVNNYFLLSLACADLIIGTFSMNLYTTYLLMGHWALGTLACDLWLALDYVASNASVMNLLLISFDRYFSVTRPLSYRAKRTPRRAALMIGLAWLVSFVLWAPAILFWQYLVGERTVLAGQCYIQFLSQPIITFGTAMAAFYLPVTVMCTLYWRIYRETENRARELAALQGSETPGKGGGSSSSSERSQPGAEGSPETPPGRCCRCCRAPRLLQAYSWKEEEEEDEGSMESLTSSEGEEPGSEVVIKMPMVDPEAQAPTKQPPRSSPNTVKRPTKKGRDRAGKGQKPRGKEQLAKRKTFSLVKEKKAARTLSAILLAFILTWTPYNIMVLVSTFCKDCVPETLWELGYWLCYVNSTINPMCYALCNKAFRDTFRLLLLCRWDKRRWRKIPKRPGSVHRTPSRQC

Assay [9] shares this target. As to the kind of experiment: Cholinergic receptor muscarinic 1 (CHRM1) small molecule agonists, cell-based qHTS assay (AID 1963589). Further: nearly all actives have a fitted effect of over 35% in size. In short, it runs like this: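 CHO cells stably expressing human CHRM1, seeded 18 h at 37 C/5% CO2, dye-loaded 1 h at 37 C, then given compound in agonist mode; intracellular calcium fluorescence read kinetically at 1 s intervals. Fifteen concentrations, three independent runs.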

Assay [10] can be described thus: cAMP Responsive Elements (CRE) small molecule agonists, cell-based qHTS assay (AID 1963590). In short, it runs like this: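 CRE-bla HEK 293T cells in DMEM with 10% dialyzed FBS, NEAA, pyruvate and 25 mM HEPES were plated 18 h at 37 C/5% CO2, then exposed to compounds in DMSO for 3 h before LiveBLAzer B/G FRET substrate addition.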
The nature of assay [11]: cAMP Responsive Elements (CRE) small molecule antagonists, cell-based qHTS assay (AID 1963591; active means well fitted inhibition curve with a large enough effect in the signal ratio in the repeat runs, not every such curve was filed as active; the % refers to the signal ratio; further: potency means the concentration at half of the fitted maximal effect). The essentials:
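CRE-bla HEK293T cells were plated 18 h at 37 °C/5% CO2, pinned with compound in DMSO, then stimulated with NKH477 at 0.25 uM final for 3 h. LiveBLAzer B/G FRET substrate was added and plates incubated 2 h at room temperature.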

For assay [12], the target named is Beta-2 adrenergic receptor (Homo sapiens) (UniProt P07550). As to the kind of experiment: Adrenergic beta2 receptor (ADRB2) small molecule antagonists, cell-based qHTS assay (AID 1963592). Further: series mostly up to about 92 µM; nearly all actives have a fitted effect of over 50% in size. In short, it runs like this:
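Cells (CHO, stable ADRB2 overexpression) incubated 18-20hr at 37C; compounds added from DMSO; agonist mix (1nM isoproterenol, 100uM IBMX, 25uM Ro-20-1724) added; 0.5hr RT; d2-cAMP and anti-cAMP-cryptate added; 1hr RT; 665/615 nm read.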

Assay [13] concerns the target D(2) dopamine receptor (Homo sapiens) (UniProt P14416). Nature of the assay: Dopamine D2 receptor (DRD2) small molecule agonists, cell-based qHTS assay (AID 1963594). Further: nearly all actives have a fitted effect of over 35% in size. Further: potency means the concentration at half of the fitted maximal effect. In short, it runs like this:
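cAMP accumulation in DRD2-HEK293 cells measured by HTRF after 1 h detection; compounds added 10 min before NKH477 (200nM […]) forskolin-analogue stimulation, 30 min at room temperature, with Ro20-1724 present at 0.1 mM final.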

The target is the same in assay [14]. As to the kind of experiment: Dopamine D2 receptor (DRD2) small molecule antagonists, cell-based qHTS assay (AID 1963595; active means well fitted inhibition curve with a large enough effect in the signal ratio in the repeat runs, with a control signal flat; the % refers to the signal ratio). In short, it runs like this: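 Stable D2 receptor HEK293 line, 24 h after seeding. Compound preincubated 10 min, then quinpirole (12 nM) with forskolin analogue NKH477 (200 nM), 30 min, room temperature. Detection by time-resolved FRET of cAMP.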

The nature of assay [15]: G protein-coupled receptor (GPCR) small molecule agonists, calcium flux assay: HEK293 wild type cell line counter screen (AID 1920065). In short, it runs like this:
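Cells were plated and cultured 18 h at 37 C/5% CO2, then loaded with calcium dye for 1 h at 37 C. Compounds in DMSO were pin-transferred in agonist mode, and fluorescence (Ex/Em 480/540) was read kinetically for 3 min at 1 s intervals.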

Assay [16] can be described thus: p53 small molecule agonists, cell-based qHTS assay with rat liver microsomes (AID 1963578). In short, it runs like this: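 Metabolic activation by rat liver microsomes and NADPH, each 0.5 mg/mL final, added right after compounds to p53RE-bla reporter cells (4,000/well, plated 5 h earlier). 16 h at 37 C, then LiveBLAzer substrate for 2 h at room temperature in the dark; fluorescence read-out.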

Assay [17] concerns the target 5-hydroxytryptamine receptor 2A (Homo sapiens) (UniProt P28223). As to the kind of experiment: 5-hydroxytryptamine receptor 2A (HTR2A) small molecule antagonists, cell-based qHTS assay (AID 1963586). Further: nearly all actives have a fitted effect of over 45% in size. The essentials: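 Antagonist-mode intracellular calcium assay: DOI (4 nM) added after 5 min compound pre-incubation at room temperature to dye-loaded HTR2A-CHO cells. Fluorescence followed for 3 min, sampled every second.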

Assay [18] in a line: p53 small molecule agonists, cell-based qHTS assay with human liver microsomes (AID 1963577).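 Further: p53 response element beta-lactamase reporter cells with liver microsomes plus NADPH.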 The essentials:
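With metabolic activation: human liver microsomes (0.5 mg/mL final) plus NADPH (0.5 mg/mL final) added alongside compounds to p53RE-bla cells; 16 h 37 C exposure; beta-lactamase read by LiveBLAzer fluorescence.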

Assay [19] in a line: p53 small molecule agonists, cell-based qHTS assay (AID 1963582; active means well fitted activation curve with a large enough effect in the signal ratio in the repeat runs, not every such curve was filed as active; the % refers to the signal ratio). The essentials:
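p53RE-bla beta-lactamase reporter cells rested 5 h at 37 C/5% CO2, then received compounds in DMSO by pin transfer and were incubated 16 h at 37 C. LiveBLAzer B/G FRET substrate was loaded for 2 h at room temperature before fluorescence reading.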

A number with no mark means an inactive call. Records with an inconclusive call do not appear. Calls of active or inactive are those of the source. Unless noted, the call rests on the fitted dose curve.

Sequence of 5-hydroxytryptamine receptor 2A (Homo sapiens) (P28223 whole entry, looked up): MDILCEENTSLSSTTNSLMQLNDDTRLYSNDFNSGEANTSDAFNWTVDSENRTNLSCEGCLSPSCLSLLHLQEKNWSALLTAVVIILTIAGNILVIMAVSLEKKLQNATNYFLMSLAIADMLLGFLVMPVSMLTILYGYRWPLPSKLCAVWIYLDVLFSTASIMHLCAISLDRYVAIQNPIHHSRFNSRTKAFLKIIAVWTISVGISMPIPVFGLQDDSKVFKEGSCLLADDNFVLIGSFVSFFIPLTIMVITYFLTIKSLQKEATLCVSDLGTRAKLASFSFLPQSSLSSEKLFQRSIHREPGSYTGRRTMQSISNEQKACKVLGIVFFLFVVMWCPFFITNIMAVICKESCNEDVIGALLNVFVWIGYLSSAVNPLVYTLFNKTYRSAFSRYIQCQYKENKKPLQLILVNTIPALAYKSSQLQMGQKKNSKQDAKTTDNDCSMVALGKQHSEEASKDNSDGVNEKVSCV
Sequence of D(2) dopamine receptor (Homo sapiens) (P14416 whole entry, looked up): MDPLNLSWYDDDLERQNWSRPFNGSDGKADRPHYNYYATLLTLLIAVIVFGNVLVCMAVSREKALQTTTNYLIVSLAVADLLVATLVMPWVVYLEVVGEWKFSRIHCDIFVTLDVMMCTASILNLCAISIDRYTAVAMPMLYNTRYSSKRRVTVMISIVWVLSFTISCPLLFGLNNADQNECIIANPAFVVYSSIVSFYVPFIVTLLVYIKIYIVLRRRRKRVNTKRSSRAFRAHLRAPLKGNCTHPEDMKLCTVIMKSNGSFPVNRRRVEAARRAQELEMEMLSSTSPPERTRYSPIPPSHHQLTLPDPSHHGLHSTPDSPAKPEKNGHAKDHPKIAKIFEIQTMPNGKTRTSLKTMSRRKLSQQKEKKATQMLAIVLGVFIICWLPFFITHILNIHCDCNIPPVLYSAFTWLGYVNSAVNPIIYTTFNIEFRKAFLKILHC
Sequence of Beta-2 adrenergic receptor (Homo sapiens) (P07550 whole entry, looked up): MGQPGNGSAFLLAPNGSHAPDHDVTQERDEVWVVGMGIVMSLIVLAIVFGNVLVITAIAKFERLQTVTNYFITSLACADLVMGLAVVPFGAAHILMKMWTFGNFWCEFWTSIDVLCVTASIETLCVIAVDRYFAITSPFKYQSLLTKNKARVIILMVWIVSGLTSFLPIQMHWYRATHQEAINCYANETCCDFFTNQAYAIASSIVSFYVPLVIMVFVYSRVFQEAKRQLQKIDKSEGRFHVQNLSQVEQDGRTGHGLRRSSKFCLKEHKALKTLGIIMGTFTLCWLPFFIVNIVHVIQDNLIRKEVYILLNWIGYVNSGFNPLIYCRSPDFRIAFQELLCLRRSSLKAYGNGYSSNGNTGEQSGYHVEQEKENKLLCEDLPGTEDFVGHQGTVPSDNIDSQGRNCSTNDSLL
Sequence of Gonadotropin-releasing hormone receptor (Homo sapiens) (P30968 whole entry, looked up): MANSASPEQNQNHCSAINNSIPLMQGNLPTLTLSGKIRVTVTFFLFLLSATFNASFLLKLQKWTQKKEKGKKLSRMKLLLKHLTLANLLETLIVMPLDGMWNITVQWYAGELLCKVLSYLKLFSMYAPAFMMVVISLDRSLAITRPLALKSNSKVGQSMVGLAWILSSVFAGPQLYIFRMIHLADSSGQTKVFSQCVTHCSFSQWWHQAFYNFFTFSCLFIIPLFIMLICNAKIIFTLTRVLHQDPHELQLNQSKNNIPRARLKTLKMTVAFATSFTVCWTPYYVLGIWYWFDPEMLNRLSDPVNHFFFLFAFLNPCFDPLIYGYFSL

With `CCC1(c2cccc(O)c2)CCCCN(C)C1` (centres undefined), the Potency result in [1], in assay [2], in [3], in assay [4], in assay [5] and in assay [6] was “inactive” each time. Also, the Potency result in assay [7], in assay [8], in assay [9], in assay [10], in assay [11] and in [12] was “inactive” throughout. The Potency entry in [13] and in assay [14] was “inactive” each time.
For the compound `COc1cccc2c1C(=O)c1c(O)c3c(c(O)c1C2=O)C[C@@](O)(C(=O)CO)CC3OC1CC(N2CCOC(OC)C2)C(O)C(C)O1` (some centres undefined), the Potency in assay [1] was 7.5 µM (active); in assay [7], 16.9 µM (active); in [11], 1.19 µM (active). Moreover, the Potency entry in [3], in assay [15], in assay [16], in assay [17], in assay [8] and in [9] was “inactive” in each case. Also, the Potency entry in assay [10] was “inactive”.
With `CCCOC(=O)Cc1ccc(OCC(=O)N(CC)CC)c(OC)c1`, the Potency result in assay [1], in [2], in assay [15], in [18], in [16] and in [5] was “inactive” each time. Moreover, the Potency entry in assay [6], in assay [19], in assay [7], in [8], in [9] and in assay [11] was “inactive” each time. Moreover, the Potency result in assay [12] and in [14] was “inactive” throughout. The Potency in [13] is 0.282 µM (active).
Turning to `N#CC(C#N)=Cc1ccc(O)c(O)c1`, the Potency result in assay [1], in [2], in assay [15], in [18], in [16] and in assay [5] was “inactive” each time. The Potency result in assay [6], in assay [19], in assay [12] and in assay [13] was “inactive” throughout.
`O=C1C[C@@H]2OCC=C3CN4CC[C@]56c7ccccc7N1[C@H]5[C@H]2[C@H]3C[C@H]46`: the Potency result in assay [1], in [3], in assay [15], in [18], in [16] and in assay [4] was “inactive” each time. In addition, the Potency entry in [5], in [6], in assay [19], in [10], in assay [12] and in assay [13] was “inactive” throughout. Besides, the Potency result in assay [14] was “inactive”.
`CC[C@H]1C[C@H]2[C@@H]3CCC4=CC(=O)CC[C@@H]4[C@H]3CC[C@]2(C)[C@H]1O`: the Potency result in assay [1], in assay [3], in [15], in assay [18], in assay [16] and in [5] was “inactive” in each case. Besides, the Potency entry in assay [6], in [8], in [9], in assay [12], in [13] and in assay [14] was “inactive” throughout.
With `FC(F)C(F)(F)OCC(Cn1cncn1)c1ccc(Cl)cc1Cl` (centres undefined), the Potency result in assay [1], in [2], in assay [15], in assay [18], in [16] and in assay [4] was “inactive” each time. For the same compound, the Potency result in assay [5], in assay [6], in assay [19], in [17], in assay [7] and in assay [8] was “inactive” in each case. Further, the Potency entry in assay [9], in [12] and in assay [13] was “inactive” throughout.
For `CON(C)C(=O)Nc1ccc(Br)c(Cl)c1`, the Potency result in assay [1], in assay [3], in [15], in [5], in assay [17] and in assay [7] was “inactive” each time. For the same compound, the Potency entry in assay [8], in assay [9], in [10], in assay [11], in assay [12] and in assay [13] was “inactive” each time. Besides, the Potency result in assay [14] was “inactive”.
For the compound `O=C(O)CBr`, the Potency entry in assay [1], in assay [3], in assay [18], in assay [16], in assay [5] and in assay [6] was “inactive” each time. The Potency result in [19], in assay [17], in [7], in assay [9], in assay [10] and in assay [11] was “inactive” each time. For the same compound, the Potency entry in [12], in assay [13] and in assay [14] was “inactive” throughout.
Consider `O=c1[nH]c2ccccc2n1CCCN1CCC(n2c(=O)[nH]c3cc(Cl)ccc32)CC1`, for which the Potency result in assay [1], in assay [3], in assay [15], in [16], in assay [4] and in [5] was “inactive” throughout. In addition, the Potency entry in assay [6] was “inactive”.
